{"source": "PubChem BioAssay (NCATS)", "note": "Inconclusive results are not listed. Activity calls are given as the source filed them. The call rests on the fitted dose curve; in most records, active means well fitted inhibition curve with a large enough effect; inconclusive means small, poorly fitted or top-dose-only effect; inactive means flat fitted curve, though single readings scatter."}
{"tested_on": "HACAT", "experiment": "qHTS assay to identify novel small-molecules to repurpose for Merkel cell carcinoma treatment (AID 1296009); further: nearly all actives have a fitted effect of over 60% in size", "conditions": "MCC and control cell lines, CellTiter-Glo viability, 72 h; at 44.8 µM (top of the series) unless noted", "in_short": "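Luminescence from CellTiter-Glo, read 10 min after addition at room temperature, reported viability following a 72 hr, 37 degree celsius treatment with NPC or MIPE compounds in titration; values normalized to plate controls.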"}
{"smiles": "C=C(COC(=O)CC(C)C)C1Cc2cc(C(C)=O)ccc2O1", "note": "(centres undefined)", "outcome": "inactive"}
{"smiles": "COc1cc(OC)cc(-c2ccc3c(-c4ccc(F)cc4)[nH]nc3n2)c1", "outcome": "inactive"}
{"smiles": "C[C@H](O)C(O)(C(=O)OCc1ccccc1NC(=O)CCC(N)C(=O)O)[C@H](C)O", "note": "(some centres undefined)", "outcome": "inactive [at 17.4 µM]"}
{"smiles": "CC(CC12CCCN1C(=O)C1CCCN1C2=O)OC(N)=O", "note": "(centres undefined)", "outcome": "inactive"}
{"smiles": "CC12CC(c3ccoc3)OC(=O)C1CCC1(C)C2CCC(O)C1(C)O", "note": "(centres undefined)", "outcome": "inactive"}
{"smiles": "CC1(C)CC[C@]2(C(=O)O)CC[C@]3(C)C(=CCC4[C@@]5(C)C[C@@H](O)[C@H](O)[C@@](C)(CO)C5[C@H](O)C[C@]43C)[C@@H]2C1", "note": "(some centres undefined)", "outcome": "inactive [at 17.4 µM]"}
{"smiles": "COc1cc(C)c(C(=O)OC2C(C)OC(OC3CCC(C)C4C3C=C(C)C3/C(C)=C\\CC/C(C)=C/C5(C)C=C(C(=O)O)C(C)CC56OC(=O)/C(=C(\\O)C34C)C6=O)C(O)C2O)c(OC)c1", "note": "(centres undefined)", "outcome": "inactive [at 9.27 µM]"}
{"smiles": "C[C@@H](c1ccccc1)N(C(N)=NC#N)c1cccc2ncccc12", "outcome": "inactive"}
{"smiles": "O=C(O)c1cccc(C(=O)CCC2OC(n3cnc4c(=O)[nH]cnc43)C(O)C2O)c1", "note": "(centres undefined)", "outcome": "inactive [at 17.4 µM]"}
{"smiles": "Cc1cn(-c2cc(NC(=O)c3ccc(C)c(Nc4nccc(-c5cnccn5)n4)c3)cc(C(F)(F)F)c2)cn1", "outcome": "inactive"}
{"smiles": "C=C(C(=O)O)C1CC(OC(=O)CC(C)CC)C2(C)CCCC(=C)C2C1", "note": "(centres undefined)", "outcome": "inactive"}
{"smiles": "O=C(O)CCc1c(C(=O)O)[nH]c2cc(Cl)cc(Cl)c12", "outcome": "inactive [at 17.4 µM]"}
{"smiles": "CC(C)C1(O)C=C2C(=O)CC3C(C)(C(=O)O)CCCC3(C)C2CC1", "note": "(centres undefined)", "outcome": "inactive"}
{"smiles": "COc1cc2c(cc1O)CC(O)(CO)C(CO)C2c1ccc(OC2OC(CO)C(O)C(O)C2O)c(OC)c1", "note": "(centres undefined)", "outcome": "inactive [at 17.4 µM]"}
{"smiles": "C=C1C(OC(C)=O)[C@@]23CCC4[C@](C)(C(=O)O)CCC[C@@]4(C)[C@]2(O)CC[C@H]1C3", "note": "(some centres undefined)", "outcome": "inactive"}
{"smiles": "C=C(C)C1Cc2c(ccc3c2OCC(c2ccc(O)cc2O)C3)O1", "note": "(centres undefined)", "outcome": "inactive"}
{"smiles": "COC(=O)C1=COC(OC2OC(CO)C(O)C(O)C2O)C2C(COC(=O)/C=C/c3ccc(O)cc3)C(O)C(O)C12", "note": "(centres undefined)", "outcome": "inactive [at 17.4 µM]"}
{"smiles": "C=C1CC/C=C(/CO)C(=O)C[C@@H]2[C@@H]1C[C@@]2(C)COC(C)=O", "outcome": "inactive"}
{"smiles": "COC(O)(CC(C)C)C1Oc2cc(C)[nH]c(=O)c2O1", "note": "(centres undefined)", "outcome": "inactive"}
{"smiles": "CN1CCN(C2=Nc3ccccc3Nc3ccc(O)cc32)CC1", "outcome": "inactive"}
{"smiles": "O=C(O)CC/C=C\\C[C@H]1CO[C@@H](c2ccccc2Cl)O[C@H]1c1ccccc1O", "outcome": "inactive"}
{"smiles": "C=C1C(=O)O[C@@H]2/C=C(\\C)CC/C=C(\\C(=O)O[C@@H]3O[C@H](CO)[C@@H](O)[C@H](O)[C@H]3O)CC[C@@H]12", "outcome": "inactive [at 17.4 µM]"}
{"smiles": "C/C(=C\\CC[C@H](CO)[C@@H]1CC[C@]2(C)C3=C(CC[C@@]12C)[C@@]1(C)CCC(=O)C(C)(C)C1CC3)C(=O)O", "note": "(some centres undefined)", "outcome": "inactive [at 17.4 µM]"}
{"smiles": "C=C1CC[C@H]2[C@@](C)(CCC(OC3OC(CO)C(O)C(O)C3O)[C@@]2(C)CO)C1C(=O)CC1=CCOC1=O", "note": "(some centres undefined)", "outcome": "inactive [at 17.4 µM]"}
{"smiles": "Cc1cc(Cn2cnc3c2CC(C(=O)O)N(C(=O)C(c2ccccc2)c2ccccc2)C3)ccc1N(C)C", "note": "(centres undefined)", "outcome": "inactive"}
{"smiles": "CC1(C)CCC2(C(=O)O)CCC3(C)C(=CCC4C5(C)CCC(O)C(C)(CO)C5C(O)CC43C)C2C1", "note": "(centres undefined)", "outcome": "inactive [at 17.4 µM]"}
{"smiles": "C=CC(C)(C)C12Nc3c(ccc4c3OC(C)(C)C=C4)C1(O)CC1C(=O)N3CCCC3C(=O)N12", "note": "(centres undefined)", "outcome": "inactive [at 17.4 µM]"}
{"smiles": "C=CC1(C)CC2CCC3C(C)(C(=O)O)CCCC3(C)C2=CC1=O", "note": "(centres undefined)", "outcome": "inactive"}
{"smiles": "CC(C)c1ccc2c(c1)C(=O)CC1C(C)(C(=O)O)CCCC21C", "note": "(centres undefined)", "outcome": "inactive"}
{"smiles": "NC[C@H]1CCC[C@@H](CNC(=O)[C@@H](Cc2c[nH]c3ccccc23)NC(=O)N2CCC3(C=Cc4ccccc43)CC2)C1", "outcome": "inactive"}
{"smiles": "C[C@H]1CC[C@H]2[C@@H](C=C[C@@](C)(O)[C@]2(C)C(=O)CCO)C1", "outcome": "inactive"}
{"smiles": "CC(=O)OC[C@]12[C@H](OC(C)=O)[C@H](OC(=O)c3ccccc3)[C@@H]3[C@@H](OC(C)=O)[C@]1(OC3(C)C)[C@H](C)C[C@H](OC(=O)c1ccccc1)[C@@H]2OC(=O)c1ccccc1", "outcome": "inactive [at 17.4 µM]"}
{"smiles": "CCOC(=O)CSc1nc2c(sc3ccccc32)c(=O)n1CCCN1CCCC1", "outcome": "inactive"}
{"smiles": "CC(C)=CCC[C@](C)(O[C@@H]1O[C@H](CO[C@@H]2O[C@@H](CO)[C@H](O)[C@H]2O[C@@H]2OC[C@@H](O)[C@H](O)[C@H]2O)[C@@H](O)[C@H](O)[C@H]1O)[C@H]1CC[C@]2(C)[C@@H]1[C@H](O)CC1[C@@]3(C)CC[C@H](O[C@@H]4O[C@H](CO)[C@@H](O)[C@H](O)[C@H]4O[C@@H]4O[C@H](CO)[C@@H](O)[C@H](O)[C@H]4O)C(C)(C)C3CC[C@]12C", "note": "(some centres undefined)", "outcome": "inactive [at 9.27 µM]"}
